Screens: PubChem, National Center for Advancing Translational Sciences (NCATS)
This excerpt belongs to a sample that is enriched for hits.
Pf Dd2 inh = qHTS Primary assay for Inhibitors of Plasmodium falciparum Dd2 growth in vitro | P. falciparum Dd2 growth, SYBR Green, 72 h | Potency, µM (titrated, usually from 28.9 µM), most hits filed as inhibitors | hit rate 4.3% among 120,000 | AID 1347417, 2020; active = well fitted inhibition curve with a large enough effect; also: nearly all actives have a fitted effect of over 65% in size
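Readout: SYBR Green fluorescence, 485 nm excitation, 535 nm emission, after ~16 h lysis at 37C. Before that, Dd2-infected red cells (2.5% hematocrit) grew 72 h with compound, 29 uM top final concentration.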
A number is an active result; – = inactive; [ ] = dose if it differs, or a comment.

SMILES	Pf Dd2 inh
Cc1cccnc1C(=O)N[C@@H]1CN(Cc2ccccc2)C[C@H]1CN(C)C	–
Cc1nc(CCNc2nc(-c3ccccn3)nc3c2c(C)nn3C)no1	–
CCCCn1cc(S(=O)(=O)c2ccc(OC)cc2)c(=O)c2cc(CC)ccc21	–
Cc1cc(C)cc(-n2c(C)nc3cc(C(=O)O)ccc32)c1	–
CCOC(=O)N1CCc2c(sc(NCc3cccc(F)c3)c2C(=O)Nc2ccc(OCC)cc2)C1	12.6µM
CCC1(C(=O)Nc2ccc(OC)cc2)CCCCC(=O)N1 (stereo not drawn)	–
O=C(CN1C(=O)NC2(CCOCC2)C1=O)Nc1ccc2c(c1)OCCO2	–
Cc1ccccc1Cn1cc(-c2ccncc2)cc1C(=O)N(C)Cc1ccco1	3.5µM
NCCn1cc(C(=O)N2CCN(CCCOc3ccc(F)cc3)CC2)nn1	–
Cc1ccc(CN2CCCCCNC(=O)CC2c2ccccc2)o1 (stereo not drawn)	–
CCO[C@H]1CN(C(=O)c2cccnc2SCCc2ccccc2)C[C@@H]1O	–
COCCNC(=O)[C@@H]1C[C@H](Oc2ccccc2)CN1C(=O)C(C)C	–
Cc1ccc(S(=O)(=O)NC[C@H]2O[C@@H](CC(=O)N3CCN(c4ccccn4)CC3)[C@H](O)[C@@H]2O)cc1	–
CC(CNC(=O)Cn1c(-c2cccs2)cc2ccccc21)c1ccccc1 (stereo not drawn)	11.2µM
COc1ccc(Cl)cc1NC(=O)c1cc(S(=O)(=O)N2CCC(C)CC2)cn1C	–
CC(=O)NC1CCN(Cc2cc3ccc(C)cc3[nH]c2=O)C1 (stereo not drawn)	–
O=C(NCc1ccc2c(c1)CCN2C(=O)c1ccncc1)c1cccc(F)c1	–
CCN(CC)Cc1nc(C2(O)CCN(CC3CC3)CC2)cs1	–
COc1ccc(-n2cc(CN3CCN(C)C(C)C3)c(-c3cccc(F)c3)n2)cc1 (stereo not drawn)	–
Cc1ccccc1OCC(=O)Nc1ccccc1C(=O)OCc1cc(=O)n2nc(C3CC3)sc2n1	–
c1ccc(CN2CCC(Oc3nccnc3N3CCc4ccccc43)C2)nc1 (stereo not drawn)	4µM
COc1ccccc1N=c1scc(-c2ccc(S(=O)(=O)N3CCCC3)cc2)n1C	10µM
COc1cccc(-n2c(=O)c3c4c(sc3n(Cc3ccc(F)cc3Cl)c2=O)CCCC4)c1	–
CC(C)Oc1ccccc1CN1CC[C@@H]2CN(S(C)(=O)=O)[C@@H]2C1	–
COc1ccc(CC(=O)N[C@@H]2CN(c3ccncn3)C[C@H]2CN(C)C)cc1OC	–
SMILES	Pf Dd2 inh
CCCOc1ccc(OC(=O)c2ccc(-c3ccc(CCC)cn3)cc2)cc1	–
CC(NC(=O)C1=Cc2ccccc2OC1)c1ccccc1 (stereo not drawn)	–
COc1cccc([C@@H]2CCN(Cc3cn[nH]c3C(=O)O)C[C@H]2O)c1	–
O=C(NCc1ccccc1)N1CCC(N2CC(OCC3CC3)C23CCOCC3)CC1 (stereo not drawn)	–
O=C(NCc1cccnc1)[C@@H]1C[C@@H](O)CN1C1CCN(C(=O)COc2ccccc2)CC1	–
O=C(C1CC1)N1CCC(C(=O)N2CC(OCc3ccccc3)C2)CC1	–
CCOc1ccc(CCNC(=O)c2ccc3c(c2)N(Cc2cccc(Cl)c2)C(=O)c2ccccc2S3(=O)=O)cc1OCC	–
COc1ccc(OCC(=O)OCc2cc(=O)n3nc(-c4cccs4)sc3n2)cc1	–
O=C(c1ccccc1OCC1CCCN(Cc2ccc(F)cc2Cl)C1)N1CCOCC1 (stereo not drawn)	–
Cc1ccc(C(=O)N2CCC(c3nn(Cc4ccccc4)c(=O)[nH]3)CC2)cc1	–
COc1ccccc1C(=O)Nc1ccc(S(=O)(=O)Nc2ncccn2)cc1	–
Cc1cccc(-c2nc(CS(=O)CC(=O)NCc3ccc(Cl)cc3)c(C)o2)c1 (stereo not drawn)	–
Cc1ccn2c(Nc3ccccc3C)c(-c3ccccn3)nc2c1	3.2µM
CC(C)N1CCC(CCN2C(=O)[C@H]3CN(S(=O)(=O)c4cn(C)cn4)C[C@H]3C2=O)CC1	–
O=C1NCCCCCCN[C@H]2C[C@H](C(=O)N3CCc4ccccc4C3)C[C@@H]12	6.3µM
CN1C(=O)Cc2cc(S(=O)(=O)NCc3ccc(Cl)cc3)ccc21	–
CC1=C[C@@H](CNC(=O)CC(C)(C)CC(=O)O)[C@H](C(C)C)C[C@H]1Cc1nc2c(C)cccc2[nH]1	–
COCCN1CCC2(CCC1=O)CN(C(=O)c1ccco1)CCN2C (stereo not drawn)	–
O=C(CC1N=C2c3ccccc3N=C(SCC(=O)Nc3ccc(F)cc3)N2C1=O)NCc1cccs1 (stereo not drawn)	–
COc1ccc(-c2cc([C@H]3CN4CC[C@H]3C[C@@H]4CNC(=O)N3CCOCC3)nc(C)n2)cc1OC	–
COc1cccc(NC(=O)c2ccc(CN3C(=O)NC4(CCOCC4)C3=O)cc2)c1	–
CN(CC1CCOCC1)C(=O)c1cc(F)cc(F)c1	–
CCOc1ccc(CNCc2c(C(=O)O)n(Cc3ccc(OC)cc3)c3ccccc23)cc1	10µM
CCCC1(CO)CCCN(C(=O)c2ccc(C)c(N3CCNC3=O)c2)C1 (stereo not drawn)	–
COc1ccc(NC(=O)CSC2=Nc3ccccc3C3=NC(CCC(=O)NCc4ccc(F)cc4)C(=O)N23)cc1Cl (stereo not drawn)	11µM
COc1cccc(NC(=O)CC2Oc3ccccc3NC2=O)c1 (stereo not drawn)	–
Cn1cc(C(=O)N2CCN(c3ccccc3)CC2)c(=O)c2cc(S(=O)(=O)N3CCCC3)ccc21	1.6µM
COc1ccc(NC(=O)CN2CCN(C3CCCCC3)C(=O)C2=O)cc1	–
COc1ccc2c(c1)c(CN1CCc3nc(N4CCN(C)CC4)[nH]c(=O)c3CC1)cn2C	–[5.79 µM]
